Measurements: PubChem BioAssay (EPA / NIEHS)
Values joined by “and” are separate entries in the source; they are usually repeats but may differ in a detail not shown here. Equal entries are not always repeated. Inconclusive results are not listed. Where a structure was tested more than once in an assay, its records may differ in their call. Active and inactive are the calls of the source. The calls were made as follows, unless noted: active = hit-call score of the fitted dose curve at least 0.9, where 1 is the maximum; inactive = score below 0.9.

Tests used:
[1] = CCTE_Shafer_MEA_acute_cross_correlation_area: CCTE's Neural Acute Assay for Area of Cross Correlation, Shafer Lab (AID 2284024);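 also: area under pooled inter-electrode spike cross-correlation near zero lag as percent change from own baseline; curves fitted for loss of cross-correlation area so actives lower synchrony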
Summary of the method: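 Extracellular recordings from cultured rat cortical neurons measure network synchrony as cross-correlation area; each well's post-compound value (0.03-40 uM, 40 min) is compared with its own 40 min baseline to give percent change.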

[2] = CCTE_Shafer_MEA_acute_synchrony_index: CCTE's Neural Acute Assay for Synchrony, Shafer Lab (AID 2284027);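 also: network synchrony index of spontaneous spiking in primary rat cortical neurons on MEAs; fitted for loss of signal so actives lower synchrony relative to DMSO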
Summary of the method: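 Spontaneous firing of mature rat cortical networks is captured extracellularly on microelectrode arrays at 37 C, with wells needing ≥10 active electrodes. Each compound (0.03-40 uM) is judged by the change in synchrony index from baseline over 40 min.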

[3] = CCTE_Shafer_MEA_dev_firing_rate_mean: CCTE's Neural Network Formation Assay for Mean Firing Rate, Shafer Lab (AID 2284031);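 as to AC50: curve fitted for loss of firing so AC50 reflects decreased mean firing rate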
Summary of the method: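 Developing rat cortical networks on MEA plates undergo 12-day compound exposure. Firing frequency, averaged across active electrodes, is integrated as area under the curve over four recording days, referenced to DMSO.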

[4] = CCTE_Shafer_MEA_dev_per_burst_spike_percent: CCTE's Neural Network Formation Assay for Percent of Spikes in a Burst, Shafer Lab (AID 2284032);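 as to AC50: fitted as a decrease in burst spike percentage below DMSO baseline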
Summary of the method: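 Rat primary cortical neurons on 16-electrode MEA wells, dosed from plating day 0 for 12 days with renewal on DIV 5 and 9; spikes-in-bursts percentage averaged over bursting electrodes, collapsed as AUC across days 5, 7, 9, 12; loss direction versus DMSO.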

[5] = CCTE_Shafer_MEA_dev_active_electrodes_number: CCTE's Neural Network Formation Assay for Number of Active Electrodes, Shafer Lab (AID 2284040; active = hit-call score of the fitted dose curve at least 0.9, where 1 is the maximum;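 also: potency for loss of active electrodes versus DMSO so lower counts are hits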)
Summary of the method: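 Rat cortical primary cultures, 1.5 x 10^5 cells/well, PEI-coated MEA, laminin drop. Continuous exposure DIV 0–12; full media/compound change DIV 5, 9. Readout: electrodes with mean firing ≥5 spikes/min; AUC across days; loss vs DMSO.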

[6] = CCTE_Shafer_MEA_dev_bursting_electrodes_number: CCTE's Neural Network Formation Assay for Number of Bursting Electrodes, Shafer Lab (AID 2284043; active = hit-call score of the fitted dose curve at least 0.9, where 1 is the maximum;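 also: potency is for loss of bursting electrodes relative to DMSO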)
Summary of the method: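 Read-out is the per-well number of electrodes bursting at least once every 2 minutes, recorded on days 5, 7, 9 and 12 and collapsed by trapezoidal area under the curve. Cultures were primary rat cortical neurons on MEA plates, treated continuously from plating.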

[7] = CCTE_Shafer_MEA_dev_per_burst_interspike_interval: CCTE's Neural Network Formation Assay for Burst Interspike Interval, Shafer Lab (AID 2284044);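 also: mean spike spacing inside bursts as AUC over recordings on days 5 7 9 12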;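 as to AC50: potency for a decrease of within-burst interspike interval below DMSO level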
Summary of the method: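 Spontaneous activity of maturing rat cortical networks is recorded on DIV 5, 7, 9 and 12 under chronic compound exposure beginning at plating. Endpoint: burst interspike interval well-mean, collapsed into trapezoidal AUC and fitted in the negative direction relative to DMSO.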

[8] = CCTE_Shafer_MEA_dev_burst_duration_mean: CCTE's Neural Network Formation Assay for Mean Burst Duration, Shafer Lab (AID 2284045)
Summary of the method: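 Read-out: average first-to-last-spike interval within single-electrode bursts, averaged over bursting electrodes per well, then summarised as area under the curve across days 5, 7, 9 and 12. Developing rat cortical networks were exposed from day 0.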

[9] = CCTE_Shafer_MEA_dev_interburst_interval_mean: CCTE's Neural Network Formation Assay for Mean Interburst Interval, Shafer Lab (AID 2284046);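 also: well-mean interburst interval of bursting electrodes as AUC over four recording days; curve fitted for decrease in interburst interval relative to DMSO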
Summary of the method: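 Network formation assay in primary rat cortical cultures, exposed from DIV 0 to 12. Mean interburst interval per well, integrated as AUC over four recordings.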

[10] = CCTE_Shafer_MEA_dev_inter_network_spike_interval_mean: CCTE's Neural Network Formation Assay for Mean Inter-network Spike Interval, Shafer Lab (AID 2284047)
Summary of the method: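 Compound was given at plating to primary rat cortical neurons and renewed with full medium changes on DIV 5 and 9. Extracellular activity was recorded on days 5, 7, 9, 12; AUC values were fitted for loss relative to DMSO control.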

[11] = CCTE_Shafer_MEA_dev_network_spike_number: CCTE's Neural Network Formation Assay for Number of Network Spikes, Shafer Lab (AID 2284048);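 also: synchronized bursts across electrodes counted on days 5 7 9 12 and integrated as AUC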;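 as to AC50: fit as a loss of signal meaning fewer network spikes than DMSO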
Summary of the method: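 Developing networks of primary rat cortical neurons are treated over 12 days starting at plating, with media and compound fully replaced on DIV 5 and 9. Network spike counts from four recording days are integrated as trapezoidal AUC.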

[12] = biological target: Estrogen receptor (Homo sapiens) (UniProt P03372); test: CCTE_Deisenroth_AIME_384WELL_LUC_Active: CCTE's 384-well Estrogen Receptor Transactivation Assay with AIME metabolic competence (ERTA luciferase; metabolism positive), Deisenroth Lab (AID 2284030; active = hit-call score of the fitted dose curve at least 0.9, where 1 is the maximum)
Summary of the method: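 Estrogenic luciferase signal in VM7Luc4E2 cells is measured at 24 hour, after chemicals have been preconditioned 2 hours with PB/BNF-induced rat hepatic S9 in alginate. Gain of signal is fitted relative to 17beta-estradiol, across 0.002 - 200 uM.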

[13] = CCTE_Deisenroth_AIME_384WELL_CTox_Active: Cytotoxicity Assessment (CTOX) in CCTE's 384-well Estrogen Receptor Transactivation Assay with AIME metabolic competence (metabolism positive), Deisenroth Lab (AID 2284037; active = hit-call score of the fitted dose curve at least 0.9, where 1 is the maximum;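 also: chemicals first conditioned 2 h by alginate-bound induced rat liver S9 before cells; activity means signal loss indicating cell death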)
Summary of the method: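 Cytotoxicity in VM7Luc4E2 breast cells, 24 hour, measured as protease-substrate fluorescence loss, after 2-hour metabolic conditioning with induced rat hepatic S9 in alginate microspheres. Concentrations 0.002 - 200 uM, 10 points, bidirectional fitting.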

[14] = biological target: Estrogen receptor (Homo sapiens) (UniProt P03372); test: CCTE_Deisenroth_AIME_384WELL_LUC_Inactive: CCTE's 384-well Estrogen Receptor Transactivation Assay without AIME metabolic competence (ERTA luciferase; metabolism negative), Deisenroth Lab (AID 2284038; active = hit-call score of the fitted dose curve at least 0.9, where 1 is the maximum;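 also: VM7Luc4E2 breast cells given medium preincubated 2 h with S9-free microspheres; hits raise estrogen receptor luciferase signal so potencies reflect agonists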)
Summary of the method: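 Chemicals (10-point series, 0.002 - 200 uM) were incubated 2 hours with alginate-water microsphere lids lacking S9, then the conditioned medium was transferred to VM7Luc4E2 breast cells for 24 hour. Luciferase induction was read by bioluminescence, fitted upward relative to 17beta-estradiol.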

[15] = CCTE_Deisenroth_AIME_384WELL_CTox_Inactive: Cytotoxicity Assessment (CTOX) in CCTE's 384-well Estrogen Receptor Transactivation Assay without AIME metabolic competence (metabolism negative), Deisenroth Lab (AID 2284039; active = hit-call score of the fitted dose curve at least 0.9, where 1 is the maximum;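 also: cell viability via live-cell protease substrate cleaved to fluorescent probe; cells exposed 24 h to medium preincubated 2 h with alginate-water beads without S9; loss of fluorescence signal means loss of viability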)
Summary of the method: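 Fluorescence from a live-cell protease substrate, read after 24 h in VM7Luc4E2 cells, indicated viability. Test medium came from a 2 h AIME step without hepatic S9 (alginate-water microspheres); concentrations spanned 0.002 - 200 uM, single technical replicate per run.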

[16] = biological target: Estrogen receptor (Homo sapiens) (UniProt P03372); test: CCTE_Deisenroth_AIME_384WELL_LUC_Shift: CCTE's 384-well Estrogen Receptor Transactivation Assay with AIME metabolic competence data shift (ERTA luciferase; difference in metabolism positive and negative), Deisenroth Lab (AID 2284041);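 also: shift is response with S9 minus without S9 so positive means metabolism raised ER signal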
Summary of the method: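 Test chemicals (0.002–200 uM, 10-point) were pre-incubated 2 h with alginate microspheres containing phenobarbital/beta-naphthoflavone-induced male Sprague Dawley rat liver S9 or water, then medium was transferred to VM7Luc4E2 cells for 24 h luciferase readout; shift = S9-positive minus S9-negative normalized response.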

DIO2 (gene 1734) = test: CCTE_GLTED_hDIO2: CCTE's human Deiodinase 2 (DIO2) Inhibition Assay, Great Lakes Toxicology and Ecology Division (GLTED) Lab (AID 2284050; active = hit-call score of the fitted dose curve at least 0.9, where 1 is the maximum)
Summary of the method: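 In this cell-free test, chemicals are exposed to human deiodinase type 2 for 3 hours. Released iodide is determined spectrophotometrically via the Sandell-Kolthoff method, and signal loss relative to DMSO is fitted.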

Measured: AC50

Estrogen receptor (Homo sapiens), sequence (P03372 whole entry, looked up): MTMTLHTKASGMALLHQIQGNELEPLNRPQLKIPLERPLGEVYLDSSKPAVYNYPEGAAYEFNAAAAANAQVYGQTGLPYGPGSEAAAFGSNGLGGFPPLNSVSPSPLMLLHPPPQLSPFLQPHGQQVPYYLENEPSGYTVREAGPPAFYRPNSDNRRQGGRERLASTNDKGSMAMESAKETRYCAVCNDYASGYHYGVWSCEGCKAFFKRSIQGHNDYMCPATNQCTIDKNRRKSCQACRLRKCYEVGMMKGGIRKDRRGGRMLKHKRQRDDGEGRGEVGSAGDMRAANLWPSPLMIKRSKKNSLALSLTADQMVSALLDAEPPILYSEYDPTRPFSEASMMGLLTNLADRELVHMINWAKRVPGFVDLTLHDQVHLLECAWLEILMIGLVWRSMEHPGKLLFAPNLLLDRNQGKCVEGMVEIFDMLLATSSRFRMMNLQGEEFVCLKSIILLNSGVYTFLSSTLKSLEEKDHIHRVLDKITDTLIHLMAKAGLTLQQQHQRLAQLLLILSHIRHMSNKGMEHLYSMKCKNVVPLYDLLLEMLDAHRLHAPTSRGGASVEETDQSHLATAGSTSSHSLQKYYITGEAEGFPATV

ClC(Cl)=C(c1ccc(Cl)cc1)c1ccc(Cl)cc1
inactive: [1] | [2] | [8] | [10]
active: [3] 4.06 µM | [4] 5.67 µM | [5] 4.01 µM | [6] 5.08 µM | [7] 7.73 µM | [9] 7.75 µM | [11] 1.23 µM

CC(C)C(=O)OCC(C)(C)C(OC(=O)C(C)C)C(C)C (centres undefined)
inactive: [1] | [2]

CCCN(CCC)N=O
inactive: [1] | [2] | [12] | [13] | [14] | [15] | [16]

CCCCCCCCCc1ccc(O)cc1
active: [2] 20.9 µM | [12] 26.3 µM | [13] 150 µM | [14] 24.5 µM | [15] 146 µM | [16] 31.4 µM | DIO2 (gene 1734) 136 µM
inactive: [1]

COc1ccc(O)c(C(C)(C)C)c1
active: [1] 0.0444 µM | [2] 15 µM and 3.93 µM and 33 µM
inactive: [1] | [12] | [3] | [4] | [13] | [14] | [16] | [7] | [8] | [9] | [10] | [11]

Clc1ccc(C(Cl)(Cl)Cl)cc1
active: DIO2 (gene 1734) 61.7 µM
inactive: [1] | [2] | [12] | [13] | [14] | [15] | [16]

CCSC(=O)N(CC)C1CCCCC1
active: [2] 3.61 µM
inactive: [1]

O=C(NC(=O)c1c(F)cccc1F)Nc1cc(Cl)c(OC(F)(F)C(F)F)c(Cl)c1
inactive: [1] | [2]

CC(c1ccc(O)cc1)(c1ccc(O)cc1)c1ccc(O)cc1
inactive: [1]
active: [2] 28.8 µM

CN(C)CCO
inactive: [1] | [2] | [12] | [13] | [14] | [16]

COS(=O)(=O)OC
inactive: [1] | [2] | [12] | [13] | [14] | [16]

CCC(C)c1cc([N+](=O)[O-])cc([N+](=O)[O-])c1O (centres undefined)
inactive: [1] | [2]

CCCCCCCCCC[N+](C)(C)CCCCCCCCCC
inactive: [1]
active: [2] 14.4 µM | DIO2 (gene 1734) 62.7 µM

Nc1ccc(-c2ccc(N)cc2)cc1
inactive: [1] | [2] | [12] | [13] | [14] | [15] | [16]

CC#Cc1cc(C)nc(Nc2ccccc2)n1
inactive: [1]
active: [2] 6.46 µM | DIO2 (gene 1734) 22.2 µM

ClC1=C(Cl)[C@]2(Cl)[C@@H]3[C@@H](Cl)[C@H]4O[C@H]4[C@@H]3C1(Cl)C2(Cl)Cl
inactive: [3] | [8] | [9] | [10]
active: [1] 0.118 µM | [2] 0.0952 µM | [4] 25.3 µM | [5] 23.3 µM | [6] 24.9 µM | [7] 15 µM | [11] 2.98 µM
